# Results reported in PubChem BioAssay (NCATS).
# Inconclusive results are not listed. Calls of active or inactive are those of the source. Calls come from the whole dose curve; as a rule, active = well fitted curve in the direction sought with a large enough effect; inconclusive = small, poorly fitted or top-dose-only effect, or another doubt; inactive = no such curve, though single readings can be large; an effect the other way counts as inactive or inconclusive.
# Biological target: Cytochrome P450 3A4 (Homo sapiens) (UniProt P08684)
# Sequence (P08684 whole entry, looked up): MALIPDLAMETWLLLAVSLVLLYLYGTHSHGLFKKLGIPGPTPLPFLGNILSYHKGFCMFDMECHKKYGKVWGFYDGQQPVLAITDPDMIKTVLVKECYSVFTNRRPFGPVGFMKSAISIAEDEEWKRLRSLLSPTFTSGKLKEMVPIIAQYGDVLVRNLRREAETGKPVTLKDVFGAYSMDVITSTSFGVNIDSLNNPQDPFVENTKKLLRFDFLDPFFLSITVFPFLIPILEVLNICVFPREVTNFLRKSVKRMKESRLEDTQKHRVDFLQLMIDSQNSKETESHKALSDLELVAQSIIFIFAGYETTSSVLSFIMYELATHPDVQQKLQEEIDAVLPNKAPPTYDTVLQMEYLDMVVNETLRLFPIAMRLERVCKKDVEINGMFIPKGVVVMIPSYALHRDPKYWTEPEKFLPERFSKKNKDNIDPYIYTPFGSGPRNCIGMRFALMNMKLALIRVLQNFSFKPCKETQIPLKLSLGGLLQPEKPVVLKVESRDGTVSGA
# Assay: qHTS Assay for Inhibitors and Substrates of Cytochrome P450 3A4 (AID 884); note: % is set by controls: 0 for no effect and ±100 for the full control effect; nearly all actives have a fitted effect of over 50% in size
# Conditions: recombinant CYP3A4, Luciferin-PPXE luminescence; series mostly up to 57.1 µM; activity change, negative = inhibition: at the top concentration
# In short: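 Luminescent readout of luciferin produced by CYP3A4 (20 nM) dealkylation of Luciferin-PPXE, 25 uM (its KM). NADPH-driven reaction ran 60 min at RT after 10 min compound preincubation; data scaled to 57 uM ketoconazole as 100% inhibition.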
Compound,"activity change, negative = inhibition",outcome
NS(=O)(=O)c1cc2c(cc1Cl)NC(C(Cl)Cl)NS2(=O)=O (stereo unspecified),-4.17% (inactive),–
COc1ccccc1OCC(O)COC(N)=O (stereo unspecified),-9.35% (inactive),–
O=S(=O)(O)CCS,-1.93% (inactive),–
CCc1c2c(nc3ccc(OC(=O)N4CCC(N5CCCCC5)CC4)cc13)-c1cc3c(c(=O)n1C2)COC(=O)[C@]3(O)CC,-17.6% (inactive),–
COc1cnc(NS(=O)(=O)c2ccc(N)cc2)nc1,-6.98% (inactive),–
COC(=O)Nc1nc2ccc(Sc3ccccc3)cc2[nH]1,-11.4% (inactive),–
COc1ccc2c(c1)c(CC(=O)OCC(=O)O)c(C)n2C(=O)c1ccc(Cl)cc1,-30.5% (inactive),–
O=c1oc2c(O)c(O)cc3c(=O)oc4c(O)c(O)cc1c4c23,–,inactive
COc1ccc(C(=O)CC(=O)c2ccc(C(C)(C)C)cc2)cc1,-13.7% (inactive),–
Nc1ccc(S(=O)(=O)Nc2ccccn2)cc1,-36.8% (inactive),–
O=C(O)c1cccnc1,-1.69% (inactive),–
CC(=O)CC(c1ccccc1)c1c(O)c2ccccc2oc1=O (stereo unspecified),-27.7% (inactive),–
Nc1nc(=S)c2[nH]cnc2[nH]1,-23.1% (inactive),–
CN(C)CCc1c[nH]c2ccc(CS(=O)(=O)N3CCCC3)cc12,5.63% (inactive),–
CNS(=O)(=O)Cc1ccc2[nH]cc(CCN(C)C)c2c1,-0.187% (inactive),–
Cn1c(=O)c2c(ncn2CC(O)CO)n(C)c1=O (stereo unspecified),-16.7% (inactive),–
COc1c(N2CCNC(C)C2)c(F)cc2c(=O)c(C(=O)O)cn(C3CC3)c12 (stereo unspecified),-3.35% (inactive),–
Nc1nc(N)c2nc(CNc3ccc(C(=O)NC(CCC(=O)O)C(=O)O)cc3)cnc2n1 (stereo unspecified),-5.32% (inactive),–
CCCCOc1ccc(CC(=O)NO)cc1,-28.8% (inactive),–

# Biological target: Cytochrome P450 3A4 (Homo sapiens) (UniProt P08684)
# Assay: qHTS Assay for Activators of Cytochrome P450 3A4 (AID 885); note: nearly all actives have a fitted effect of over 65% in size
# Conditions: recombinant CYP3A4, Luciferin-PPXE luminescence, 60 min; series mostly up to 57.1 µM; activity change, positive = activation: at the top concentration
# In short: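 Using 20nM recombinant human CYP3A4 in potassium phosphate (200mM), substrate Luciferin-PPXE at 25uM, luminescent luciferin detection followed a 60-min RT NADPH reaction; data scaled to 57 uM ketoconazole.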
row,Compound,"activity change, positive = activation"
1,CCCCS(=N)(=O)CCC(N)C(=O)O (stereo unspecified),-57.3% (inactive)
2,Cc1cccc(N(C)C(=S)Oc2ccc3ccccc3c2)c1,-40.4% (inactive)
3,C1CCC(C(CC2CCCCN2)C2CCCCC2)CC1 (stereo unspecified),-50.3% (inactive)
4,COc1cc([C@@H]2c3cc4c(cc3[C@H](O)[C@H]3COC(=O)[C@H]23)OCO4)cc(OC)c1OC,-107% (inactive)
5,CC1=CC(=O)c2ccccc2C1=O,-38.9% (inactive)
6,Cc1cccc(Nc2ccncc2S(=O)(=O)NC(=O)NC(C)C)c1,-50.1% [at 25.6 µM] (inactive)

# Biological target: Cytochrome P450 2D6 (Homo sapiens) (UniProt P10635)
# Sequence (P10635 whole entry, looked up): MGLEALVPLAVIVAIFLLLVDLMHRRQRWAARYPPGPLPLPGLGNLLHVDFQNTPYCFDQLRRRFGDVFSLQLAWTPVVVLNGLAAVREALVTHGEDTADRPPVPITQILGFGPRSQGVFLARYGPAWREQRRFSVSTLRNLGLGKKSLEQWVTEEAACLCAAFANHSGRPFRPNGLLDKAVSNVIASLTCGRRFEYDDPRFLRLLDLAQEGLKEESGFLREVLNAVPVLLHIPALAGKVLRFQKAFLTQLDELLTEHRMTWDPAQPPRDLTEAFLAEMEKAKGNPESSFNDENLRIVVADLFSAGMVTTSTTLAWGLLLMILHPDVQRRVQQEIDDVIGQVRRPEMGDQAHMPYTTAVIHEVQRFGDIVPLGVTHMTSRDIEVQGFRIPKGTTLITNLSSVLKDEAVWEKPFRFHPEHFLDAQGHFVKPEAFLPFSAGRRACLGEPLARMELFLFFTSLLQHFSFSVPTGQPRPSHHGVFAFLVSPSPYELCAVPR
# Assay: qHTS Assay for Inhibitors and Substrates of Cytochrome P450 2D6 (AID 891); note: nearly all actives have a fitted effect of over 60% in size; note: potency is the fitted concentration of half-maximal effect;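 for activity change, negative = inhibition: luciferin methyl ether substrate demethylated by CYP2D6 with NADPH regeneration; % is set by controls: 0 for no effect and ±100 for the full control effect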
# Conditions: recombinant CYP2D6, luciferin-ME EGE luminescence; series mostly up to 57.1 µM; activity change, negative = inhibition: at the top concentration
# In short: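 Luminescent read-out of luciferin formed by 5 nM human CYP2D6 demethylating 30 uM Luciferin-ME EGE (Km level) over 60 min at room temperature after NADPH regeneration addition. Data normalized to full inhibition by 1.43 uM quinidine.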
Compound,Potency,"activity change, negative = inhibition"
CCOC(=O)c1ccc(OC(=O)CCCCCN=C(N)N)cc1,0.316 µM (active),–
O=c1oc2c(O)c(O)cc3c(=O)oc4c(O)c(O)cc1c4c23,–,-2.2% (inactive)
CC1=CC(=O)c2ccccc2C1=O,7.94 µM (active),–

# Biological target: Cytochrome P450 2C19 (Homo sapiens) (UniProt P33261)
# Sequence (P33261 whole entry, looked up): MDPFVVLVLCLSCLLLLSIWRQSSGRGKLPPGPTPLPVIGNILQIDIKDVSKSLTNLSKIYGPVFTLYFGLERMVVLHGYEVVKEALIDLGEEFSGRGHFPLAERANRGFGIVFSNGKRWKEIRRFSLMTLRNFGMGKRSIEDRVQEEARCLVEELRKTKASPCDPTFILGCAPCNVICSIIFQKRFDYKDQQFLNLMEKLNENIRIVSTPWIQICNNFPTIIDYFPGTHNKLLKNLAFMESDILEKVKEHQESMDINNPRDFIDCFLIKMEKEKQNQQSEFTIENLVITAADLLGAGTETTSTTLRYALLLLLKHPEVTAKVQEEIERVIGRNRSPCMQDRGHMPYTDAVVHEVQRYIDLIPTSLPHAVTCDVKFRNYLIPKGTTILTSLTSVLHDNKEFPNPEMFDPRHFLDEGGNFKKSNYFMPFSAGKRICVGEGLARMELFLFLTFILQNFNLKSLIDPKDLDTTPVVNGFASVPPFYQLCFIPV
# Assay: qHTS Assay for Inhibitors and Substrates of Cytochrome P450 2C19 (AID 899); note: nearly all actives have a fitted effect of over 60% in size; note: potency is the fitted concentration of half-maximal effect; for activity, negative = inhibition: % is set by controls: 0 for no effect and ±100 for the full control effect
# Conditions: recombinant CYP2C19, luciferin-H EGE luminescence; series mostly up to 57.1 µM; activity, negative = inhibition: at the top concentration
# In short: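 Luminescent read-out of luciferin formed from Luciferin-H EGE (10uM, equal to KM). Enzyme 5nM in 50mM KPO4; compound added, 10 min at 37C, then NADPH regenerating system for 60 min at 37C. Full inhibition defined by 57uM ketoconazole.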
Compound,"activity, negative = inhibition",Potency
CCCOc1ccc(C(=O)OCCN(CC)CC)cc1N,50.2% [at 25.6 µM] (inactive),–
O=c1oc2c(O)c(O)cc3c(=O)oc4c(O)c(O)cc1c4c23,–,31.6 µM (active)
CC1=CC(=O)c2ccccc2C1=O,–,2.51 µM (active)
